This passage reports Potency results from PubChem BioAssay (Tox21).

The structures appear in SMILES notation. Several values for one entry are separate records, joined by “and”; a condition that tells them apart may be missing. Equal entries are not always repeated. Results filed as inconclusive are left out. Entries that show only a call come without a potency. Activity calls are given as the source filed them. Calls come from the whole dose curve; as a rule, active = well fitted inhibition curve with a large enough effect in the repeat runs; inconclusive = weak or mixed curves; inactive = flat fitted curve, though single readings scatter.
Potency is the fitted concentration of half-maximal effect.

In this assay the target is Voltage-gated inwardly rectifying potassium channel KCNH2 (Homo sapiens) (UniProt Q12809). As to the kind of experiment: Human Ether-a-go-go-Related Gene (hERG) channel small molecule antagonists: fluorescence cell-based qHTS assay (AID 1671200). Note: nearly all actives have a fitted effect of over 50% in size. To be noted: hERG-U2OS cells, FluxOR thallium flux fluorescence; series mostly up to 76.8 µM. The essentials: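 Measured: Tl+ flux via fluorescence (480/540 nm) in hERG-expressing U2OS cells after 1 h dye loading at room temperature.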
Sequence of Voltage-gated inwardly rectifying potassium channel KCNH2 (Homo sapiens) (Q12809 whole entry, looked up): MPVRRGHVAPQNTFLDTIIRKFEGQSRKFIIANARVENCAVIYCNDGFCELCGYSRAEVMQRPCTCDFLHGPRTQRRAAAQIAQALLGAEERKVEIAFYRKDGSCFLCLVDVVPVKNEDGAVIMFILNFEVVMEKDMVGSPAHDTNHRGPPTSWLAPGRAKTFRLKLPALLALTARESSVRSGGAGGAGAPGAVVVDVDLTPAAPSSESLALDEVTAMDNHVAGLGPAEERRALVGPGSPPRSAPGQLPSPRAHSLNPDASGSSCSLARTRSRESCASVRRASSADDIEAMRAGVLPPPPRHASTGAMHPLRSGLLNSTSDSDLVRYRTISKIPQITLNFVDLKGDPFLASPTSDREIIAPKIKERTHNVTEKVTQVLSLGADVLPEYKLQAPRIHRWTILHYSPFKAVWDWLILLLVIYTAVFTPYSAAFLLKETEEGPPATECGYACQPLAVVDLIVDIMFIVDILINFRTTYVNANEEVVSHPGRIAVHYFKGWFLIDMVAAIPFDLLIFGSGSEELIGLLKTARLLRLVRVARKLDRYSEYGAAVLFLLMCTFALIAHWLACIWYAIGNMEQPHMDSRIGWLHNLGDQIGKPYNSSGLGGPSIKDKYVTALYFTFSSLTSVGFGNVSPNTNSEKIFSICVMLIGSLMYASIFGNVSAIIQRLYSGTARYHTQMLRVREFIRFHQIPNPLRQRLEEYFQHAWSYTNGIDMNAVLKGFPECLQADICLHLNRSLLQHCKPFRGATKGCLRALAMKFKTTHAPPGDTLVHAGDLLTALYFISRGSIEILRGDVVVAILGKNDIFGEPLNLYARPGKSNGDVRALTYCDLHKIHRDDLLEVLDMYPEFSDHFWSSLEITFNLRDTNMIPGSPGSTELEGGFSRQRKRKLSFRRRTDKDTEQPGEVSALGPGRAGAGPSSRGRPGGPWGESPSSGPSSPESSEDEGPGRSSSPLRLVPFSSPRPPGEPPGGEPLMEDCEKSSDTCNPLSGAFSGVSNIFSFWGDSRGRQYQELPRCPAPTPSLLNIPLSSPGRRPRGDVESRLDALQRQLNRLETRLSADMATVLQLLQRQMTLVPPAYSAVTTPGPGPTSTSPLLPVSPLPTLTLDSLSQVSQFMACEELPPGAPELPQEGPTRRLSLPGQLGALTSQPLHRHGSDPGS
In general terms: The hERG channel carries a current that helps repolarise heart muscle cells.
On to `CCOCCOCCO`, for which the Potency result is “inactive”.
Turning to `CC1=CCC(C(C)(C)O)CC1` (centres undefined), the Potency entry is “inactive”.
On to `CC(=O)Oc1ccccc1C(=O)Nc1ncc([N+](=O)[O-])s1`, for which the Potency entry was “inactive”.
As to `CC(=O)c1ccccn1`, the Potency result is “inactive”.
As for `NC=O`, the Potency result was “inactive”.
As to `COc1ccc(OC)c(C(O)CNC(=O)CN)c1` (centres undefined), the Potency entry is “inactive”.
As to `O=CCCCC=O`, the Potency entry is “inactive”.
As for `COc1ccc(C(=O)CC(=O)c2ccc(C(C)(C)C)cc2)cc1`, the Potency entry is “inactive”.
The same measure for `C#C[C@]1(O)CC[C@H]2[C@@H]3CCC4=Cc5oncc5C[C@]4(C)[C@H]3CC[C@@]21C`: “inactive”; for `Nc1ncnc2nc[nH]c12`: “inactive”.
Consider `O=C(COc1ccc(Cl)cc1)N1CCN(Cc2ccc3c(c2)OCO3)CC1`, for which the Potency was 19.5 µM (active) and 8.49 µM (active).
As to `Cc1c(C(N)=O)cc([N+](=O)[O-])cc1[N+](=O)[O-]`, the Potency result was “inactive”.
In the case of `O=Cc1ccccc1O`, the Potency result was “inactive”.
The same measure for `C[Si](C)(C)O[Si](C)(C)C`: “inactive”.
The value for `O=C(O)c1ccccc1Nc1cccc(C(F)(F)F)c1` was “inactive”; that for `CCCC(=O)O` was “inactive”.
For `C[C@]12CC[C@H]3[C@@H](CCC4=CC(=O)CC[C@@]43C)[C@@H]1CC[C@@H]2C(=O)CO`, the Potency entry was “inactive”.
Take `OC[C@H]1O[C@@H]2O[C@H]3[C@H](O)[C@@H](O)[C@@H](O[C@H]4[C@H](O)[C@@H](O)[C@@H](O[C@H]5[C@H](O)[C@@H](O)[C@@H](O[C@H]6[C@H](O)[C@@H](O)[C@@H](O[C@H]7[C@H](O)[C@@H](O)[C@@H](O[C@H]8[C@H](O)[C@@H](O)[C@@H](O[C@H]1[C@H](O)[C@H]2O)O[C@@H]8CO)O[C@@H]7CO)O[C@@H]6CO)O[C@@H]5CO)O[C@@H]4CO)O[C@@H]3CO`: the Potency result was “inactive”.
As to `CCCCC(CC)COCC1CO1` (centres undefined), the Potency result is “inactive”.
As for `Nc1ncn([C@@H]2O[C@H](CO)[C@@H](O)[C@H]2O)c(=O)n1`, the Potency entry was “inactive”.
Regarding `CCOC(=O)C(C#N)=C(c1ccccc1)c1ccccc1`, the Potency result was “inactive”.
Regarding `C[C@]12CCC(=O)C=C1CC[C@@H]1[C@@H]2C(=O)C[C@@]2(C)[C@H]1CC[C@]2(O)C(=O)CO`, the Potency entry was “inactive”.
On to `Nc1ccc(Nc2ccccc2)cc1`, for which the Potency result is “inactive”.
In the case of `CCCCC(CC)COC(=O)c1ccc(N(C)C)cc1` (centres undefined), the Potency result is “inactive”.
`COc1cccc2c1C(=O)c1c(O)c3c(c(O)c1C2=O)C[C@@](O)(C(=O)CO)C[C@@H]3O[C@H]1C[C@H](N)[C@H](O)[C@H](C)O1`: the Potency entry was “inactive”.
For `C=C(C)C1CC=C(C)CC1` (centres undefined), the Potency result is “inactive”.
On to `Nc1ccc(S(=O)(=O)Nc2cnc3ccccc3n2)cc1`, for which the Potency entry was “inactive”.
In the case of `CCCc1c(OCCCCc2nn[nH]n2)ccc(C(C)=O)c1O`, the Potency result was “inactive”.
Consider `O=S(=O)(O)c1ccc(O)cc1`, for which the Potency entry is “inactive”.
For the molecule `O=C1c2cccc(O)c2C(=O)c2c(O)cccc21`, the Potency entry was “inactive”.
Turning to `S=C(NC1CCCCC1)NC1CCCCC1`, the Potency entry was “inactive”.
Consider `CCCCOCCOCCO`, for which the Potency entry was “inactive”.
As to `C#C[C@]1(O)CC[C@H]2[C@@H]3CCc4cc(OC)ccc4[C@H]3CC[C@@]21C`, the Potency entry is “inactive”.
For `CC(C)(C)NC(=O)[C@H]1CC[C@H]2[C@@H]3CC[C@H]4NC(=O)C=C[C@]4(C)[C@H]3CC[C@]12C`, the Potency result is “inactive”.
